Our source for the growth values is PubChem BioAssay (NCI).

The panel holds about 83,000 compounds, 20% with a hit somewhere; the sample as a whole holds those more often.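 The test compound was applied at a single concentration to cells in 96-well plates for 48 hours, and percent growth was recorded.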 Values without a mark were called inactive. Calls of active or inactive are those of the source. The calls were made as follows: active = growth percent below 10; inactive = the rest.

Among the test systems are T-47D breast; BT-549 breast; MDA-MB-435 melanoma; SW-620 colon; MCF7 breast; HCT-116 colon; HCC-2998 colon; KM12 colon.
Holding throughout (experiment): NCI-60 one-dose screen, 48 h (100 = growth as untreated, 0 = no growth, -100 = all killed)
Common to all, as to settings: 10 µM unless noted

As to `NNC(=O)c1ccc(-n2nc(-c3ccccc3)c3ccccc32)cc1`, the growth in the experiment with T-47D breast is 38.1%; in the experiment with BT-549 breast, 73.6%; with MDA-MB-435 melanoma it was 93.9%; in the experiment on SW-620 colon, 95.5%; in the experiment on MCF7 breast, 74%; in the experiment with HCT-116 colon, 82.2%. The results for the growth with HCC-2998 colon and in the experiment with KM12 colon were 54.8% and 94.8%, respectively.

With `O=C(Nc1cccc(C(=O)N2CCc3ccc(Cl)cc32)c1)c1ccco1`, the growth is 33.6% in the experiment on T-47D breast; 37.2% in the experiment with BT-549 breast; -2.72% (active) in the experiment on MDA-MB-435 melanoma; 29.8% in the experiment with SW-620 colon; 21.6% in the experiment on MCF7 breast; 18.9% in the experiment with HCT-116 colon. Besides, the growth in the experiment on HCC-2998 colon is 68%; in the experiment on KM12 colon it was 33.6%.

As to `Cc1cc2c(C(=O)NCC#N)cccc2n1-c1nc2c(c(NCc3ccccc3)n1)CCCC2`, the growth was -16.6% (active) in the experiment on T-47D breast; -34.8% (active) with BT-549 breast; -59.8% (active) in the experiment with MDA-MB-435 melanoma; 2.79% (active) in the experiment on SW-620 colon; 1.12% (active) in the experiment on MCF7 breast; -14.4% (active) in the experiment with HCT-116 colon. In addition, the growth in the experiment with HCC-2998 colon was -87.6% (active); in the experiment on KM12 colon, -38.7% (active).

Regarding `O=C(Nc1ccccc1C(=O)N/N=C(\c1ccccc1)c1ccccn1)c1ccc(F)cc1`, the growth was 12.7% in the experiment with T-47D breast; 16.1% with BT-549 breast; 29.5% in the experiment with MDA-MB-435 melanoma; 30.2% in the experiment with SW-620 colon; 12.7% with MCF7 breast; 17% in the experiment with HCT-116 colon. For the same compound, the results for the growth with HCC-2998 colon and in the experiment on KM12 colon were 32.5% and 26.6%, respectively.

On to `O=C1Nc2cc(-c3ccc(NS(=O)(=O)c4ccccc4)cc3)ccc2/C1=C/c1ccc[nH]1`, for which the growth with T-47D breast is 18.5%; with BT-549 breast it was 24.6%; in the experiment on MDA-MB-435 melanoma, 88.2%; with SW-620 colon, 84.9%; in the experiment with MCF7 breast, 6.53% (active); in the experiment on HCT-116 colon, 82%. Moreover, the growth is 91.6% in the experiment with HCC-2998 colon and 46.7% in the experiment with KM12 colon.

`C=C1C(=O)O[C@H]2[C@H]1CC/C(CNC(=O)C(C)c1ccc(CC(C)C)cc1)=C\CC[C@@]1(C)O[C@@H]21` (some centres not stated): the growth in the experiment with T-47D breast is -46.3% (active); in the experiment with BT-549 breast it was -39.5% (active); in the experiment on MDA-MB-435 melanoma, 0.546% (active); in the experiment on SW-620 colon, -59% (active); in the experiment with MCF7 breast it was 4.24% (active); in the experiment with HCT-116 colon it was -87.8% (active). The growth in the experiment on HCC-2998 colon is -5.64% (active); in the experiment on KM12 colon, 57.8%.

For the compound `CN1[C@@H]2CC[C@H]1/C(=C\c1ccccc1)C(=O)/C2=C/c1ccccc1`, the growth in the experiment on T-47D breast is 56%; in the experiment with BT-549 breast, 35%; in the experiment with MDA-MB-435 melanoma, 25%; in the experiment with SW-620 colon, 28.8%; in the experiment on MCF7 breast, 20.4%; in the experiment on HCT-116 colon it was 11.9%. The growth in the experiment on HCC-2998 colon was 63.3%; in the experiment with KM12 colon it was 20.7%.

Turning to `Cn1ccnc1C(=O)/C=C/c1ccc(CC(=O)Nc2ccc(Cl)cc2)cc1`, the growth in the experiment on T-47D breast was 2.07% (active); with BT-549 breast it was 17.6%; with MDA-MB-435 melanoma, 17.6%; in the experiment with SW-620 colon, 7.1% (active); with MCF7 breast, 25.5%; in the experiment with HCT-116 colon it was 7.88% (active). Also, the growth with HCC-2998 colon was 30.3%; in the experiment on KM12 colon, 9.56% (active).

`COc1ccc2c(c1)C(=O)CC(c1ccccc1OC)O2` (configuration not stated): the growth is 91.1% with T-47D breast; 96.5% in the experiment on BT-549 breast; 100% in the experiment with MDA-MB-435 melanoma; 103% with SW-620 colon; 83.8% in the experiment on MCF7 breast; 103% in the experiment with HCT-116 colon. In addition, the growth in the experiment with HCC-2998 colon is 105%; with KM12 colon, 102%.

In the case of `COc1cc2nc(-c3ccc(Cl)cc3)cc(OCCCN3CCOCC3)c2cc1OC`, the growth in the experiment on T-47D breast is 28.2%; in the experiment on BT-549 breast it was 44.9%; in the experiment on MDA-MB-435 melanoma, 10.2%; in the experiment on SW-620 colon, 65%; in the experiment on MCF7 breast it was 50.2%; in the experiment on HCT-116 colon it was 21.1%. Besides, the values for the growth in the experiment on HCC-2998 colon and in the experiment with KM12 colon were 66.8% and 29.7%, respectively.

Regarding `C=C(C)[C@@H]1CC[C@]2(CN)CC[C@]3(C)[C@H](CC[C@@H]4[C@@]5(C)CCCNC(C)(C)[C@@H]5CC[C@]43C)[C@@H]12`, the growth is -10.1% (active) in the experiment on T-47D breast; 84.6% with BT-549 breast; -96.2% (active) with MDA-MB-435 melanoma; -84.5% (active) with SW-620 colon; -66.1% (active) in the experiment with MCF7 breast; -95.5% (active) in the experiment on HCT-116 colon. The growth in the experiment with HCC-2998 colon is -80.6% (active); with KM12 colon it was -85.4% (active).

Consider `CN(C)c1ccc(C2C(C#N)=C(/N=C/c3ccccc3)Oc3c2ccc2ccccc32)cc1` (configuration not stated), for which the growth is 83.1% in the experiment on T-47D breast; 69.6% in the experiment on BT-549 breast; 4.53% (active) in the experiment with MDA-MB-435 melanoma; 41% with SW-620 colon; 54.3% with MCF7 breast; 56.5% in the experiment with HCT-116 colon. The growth in the experiment on HCC-2998 colon was 104%; in the experiment on KM12 colon, 58.8%.

In the case of `O=C1c2ccc3c4c(ccc(c24)C(=O)N1CCCNCc1ccccc1F)C(=O)N(CCCNCc1ccccc1F)C3=O`, the growth in the experiment with T-47D breast was -27.9% (active); in the experiment on BT-549 breast, -85.4% (active); with MDA-MB-435 melanoma, -74.3% (active); with SW-620 colon it was -73.3% (active); in the experiment with MCF7 breast it was -80.5% (active); in the experiment with HCT-116 colon, -37.7% (active). For the same compound, the growth with HCC-2998 colon is -93.1% (active); in the experiment on KM12 colon, -76.1% (active).

`O=C(O)c1ccc(-c2nn(-c3ccc(C(F)(F)F)cc3)cc2CNc2ccc(Oc3ccccc3)cc2)cc1`: the growth in the experiment on T-47D breast is 65%; in the experiment on BT-549 breast, 90.6%; in the experiment on MDA-MB-435 melanoma it was 87.5%; in the experiment with SW-620 colon, 93.9%; with MCF7 breast it was 70.3%; with HCT-116 colon, 60.8%. Besides, the growth in the experiment on HCC-2998 colon was 115%; with KM12 colon, 59.5%.
